PubChem BioAssay (NCATS)
“And” between values parts separate entries of the source, which are not always exact repeats. Equal entries are not always repeated. Results filed as inconclusive are left out. Where a call stands in place of a potency, no number is given. The source made the active and inactive calls. Unless noted, the call rests on the fitted dose curve; in most records, active means well fitted curve in the direction sought with a large enough effect; inconclusive means small, poorly fitted or top-dose-only effect, or another doubt; inactive means no such curve, though single readings can be large; an effect the other way counts as inactive or inconclusive.

Tests used:
[1] = target: Calcium and integrin-binding protein 1 (Homo sapiens) (UniProt Q99828); experiment: Validation qHTS for Identification of Calcium Integrin Binding protein 1 (CIB1) Competitor (AID 1508618); settings: CIB1-GST / FITC-alphaIIb peptide fluorescence polarization; series mostly up to 114 µM
Chain of Calcium and integrin-binding protein 1 (Homo sapiens) (Q99828 whole entry, looked up): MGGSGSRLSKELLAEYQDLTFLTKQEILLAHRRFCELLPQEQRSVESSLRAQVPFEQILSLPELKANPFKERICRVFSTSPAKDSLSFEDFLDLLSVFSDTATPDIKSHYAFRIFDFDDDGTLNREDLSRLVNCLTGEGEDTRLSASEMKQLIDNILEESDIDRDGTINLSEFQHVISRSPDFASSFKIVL
How it was run: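 Displacement of FITC-alphaIIb peptide (100 nM) from CIB1-GST (1 uM) is monitored by polarization in quantitative HTS format; buffer carries 5 mM CaCl2 and 125 mM NaCl at pH 7.4, incubations are at room temperature.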

[2] = target: Calcium and integrin-binding protein 1 (Homo sapiens) (UniProt Q99828); experiment: Primary qHTS for Identification of Calcium Integrin Binding Protein 1 (CIB1) Competitor (AID 1508620); settings: CIB1-GST / FITC-alphaIIb peptide fluorescence polarization; series mostly up to 114 µM; further: potency means the concentration at half of the fitted maximal effect
How it was run: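 Fluorescence polarization competition: CIB1-GST (1 uM final) preincubated with compound 15 min at room temperature, then FITC-labeled alphaIIb peptide (100 nM final) added for another 15 min. Polarization read at Ex 480/Em 540.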

[3] = Primary qHTS for small molecule stabilizers of the endoplasmic reticulum resident proteome: Secreted ER Calcium Modulated Protein (SERCaMP) assay (AID 1508630); settings: SH-SY5Y GLuc-SERCaMP (Gaussia luciferase released on ER calcium loss) secretion, thapsigargin, luminescence; series mostly up to 38.4 µM
How it was run: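 GLuc-SERCaMP-expressing SH-SY5Y cells, pretreated 16 h with compound, are challenged with thapsigargin to empty ER calcium stores; after 4 h, coelenterazine is added directly to the medium and luminescence is imaged.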

[4] = A High-Content qHTS Against Drug Library for the Identification of Small Molecules that Inhibit DYT1 Early Onset Primary Dystonia-Associated Cell Pathology (AID 1645839; calls by dose curve; further: potency means the concentration at half of the fitted maximal effect); settings: HEK293 Flp-In EGFP-delE TorsinA, punctate imaging, 48 h; series mostly up to 46.1 µM
How it was run: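 Readout: %pathology, the punctate EGFP-TorsinA distribution from imaging, as the primary channel and cell count as the toxicity counterscreen. HEK293 Flp-In cells expressing delE TorsinA were induced with tetracycline and treated with compound for 48 h.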

Papain (Carica papaya) = Papain (Carica papaya) (UniProt P00784); experiment: Primary qHTS assay for inhibitors of the protease papain (AID 1645873); settings: papain Z-FR-AMC cleavage, AMC fluorescence; series mostly up to 49.8 µM;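 further: papain turnover of Z-FR-AMC read as the AMC fluorescence gain over 10 min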
Chain of Papain (Carica papaya) (P00784 whole entry, looked up, the tested form may be a part): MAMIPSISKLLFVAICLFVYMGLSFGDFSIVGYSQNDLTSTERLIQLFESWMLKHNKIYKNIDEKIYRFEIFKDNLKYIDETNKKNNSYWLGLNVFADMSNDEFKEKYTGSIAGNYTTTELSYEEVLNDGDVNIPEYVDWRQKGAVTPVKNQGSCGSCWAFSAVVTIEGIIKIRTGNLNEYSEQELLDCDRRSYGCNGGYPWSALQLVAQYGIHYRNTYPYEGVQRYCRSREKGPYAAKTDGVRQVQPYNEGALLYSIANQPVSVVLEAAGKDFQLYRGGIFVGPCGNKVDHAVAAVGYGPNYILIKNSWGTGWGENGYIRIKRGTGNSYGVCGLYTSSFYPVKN

[5] = Primary qHTS for inhibitors of nuclear receptor binding SET domain protein 2 (NSD2) in an isogenic RCH-ACV NSD2 p.E1099K mutant (9B) (AID 1645876); settings: RCH-ACV NSD2 E1099K (9B) viability, CellTiter-Glo, 72 h; series mostly up to 44.9 µM; further: nearly all actives have a fitted effect of over 70% in size; further: potency means the concentration at half of the fitted maximal effect
[6] = Primary qHTS for inhibitors of nuclear receptor binding SET domain protein 2 (NSD2) in an RCH-ACV wild type WT cells (2C) (AID 1645877); settings: RCH-ACV (leukaemia line) NSD2 WT (2C) viability, CellTiter-Glo, 72 h; series mostly up to 44.9 µM; further: nearly all actives have a fitted effect of over 70% in size; further: potency means the concentration at half of the fitted maximal effect
[7] = target: Cytochrome P450 2D6 (Homo sapiens) (UniProt P10635); experiment: Cytochrome P450 family 2 subfamily D member 6 (CYP2D6) small molecule antagonists: luciferase biochemical (cell-free) qHTS assay (AID 1645840; active means well fitted curve in the direction sought with a large enough effect in the repeat runs; an effect the other way counts as inactive or inconclusive; further: nearly all actives have a fitted effect of over 55% in size; further: potency means the concentration at half of the fitted maximal effect); settings: P450-Glo CYP2D6 enzyme, luciferin luminescence, 1 h; series mostly up to 57.4 µM
Chain of Cytochrome P450 2D6 (Homo sapiens) (P10635 whole entry, looked up): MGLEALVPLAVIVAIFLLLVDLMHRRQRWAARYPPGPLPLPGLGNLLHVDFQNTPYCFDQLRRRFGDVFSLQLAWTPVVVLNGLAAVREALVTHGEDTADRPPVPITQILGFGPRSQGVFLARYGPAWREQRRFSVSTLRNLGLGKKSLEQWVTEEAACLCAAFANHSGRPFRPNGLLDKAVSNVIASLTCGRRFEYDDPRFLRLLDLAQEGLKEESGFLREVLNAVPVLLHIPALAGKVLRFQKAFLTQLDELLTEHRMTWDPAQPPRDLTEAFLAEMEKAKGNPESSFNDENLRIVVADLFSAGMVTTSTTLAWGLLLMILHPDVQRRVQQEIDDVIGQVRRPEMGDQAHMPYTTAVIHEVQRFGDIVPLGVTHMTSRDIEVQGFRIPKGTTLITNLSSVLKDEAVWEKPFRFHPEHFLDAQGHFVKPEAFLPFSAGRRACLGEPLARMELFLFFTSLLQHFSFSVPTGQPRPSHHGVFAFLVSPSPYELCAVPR
How it was run: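 P450-Glo luminescent screen: recombinant CYP2D6 enzyme–proluciferin substrate mix preincubated with compound 10 min at room temperature, then NADPH regeneration added for 1 h at room temperature. Detection reagent added for 20 min; luciferin light read as relative luminescence units.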

[8] = target: Cytochrome P450 2C9 (Homo sapiens) (UniProt P11712); experiment: Cytochrome P450 family 2 subfamily C member 9 (CYP2C9) small molecule antagonists: luciferase biochemical (cell-free) qHTS assay (AID 1645842; active means well fitted curve in the direction sought with a large enough effect in the repeat runs; an effect the other way counts as inactive or inconclusive; further: nearly all actives have a fitted effect of over 55% in size; further: potency means the concentration at half of the fitted maximal effect); settings: P450-Glo CYP2C9 enzyme assay, luciferin luminescence; series mostly up to 57.4 µM
Chain of Cytochrome P450 2C9 (Homo sapiens) (P11712 whole entry, looked up): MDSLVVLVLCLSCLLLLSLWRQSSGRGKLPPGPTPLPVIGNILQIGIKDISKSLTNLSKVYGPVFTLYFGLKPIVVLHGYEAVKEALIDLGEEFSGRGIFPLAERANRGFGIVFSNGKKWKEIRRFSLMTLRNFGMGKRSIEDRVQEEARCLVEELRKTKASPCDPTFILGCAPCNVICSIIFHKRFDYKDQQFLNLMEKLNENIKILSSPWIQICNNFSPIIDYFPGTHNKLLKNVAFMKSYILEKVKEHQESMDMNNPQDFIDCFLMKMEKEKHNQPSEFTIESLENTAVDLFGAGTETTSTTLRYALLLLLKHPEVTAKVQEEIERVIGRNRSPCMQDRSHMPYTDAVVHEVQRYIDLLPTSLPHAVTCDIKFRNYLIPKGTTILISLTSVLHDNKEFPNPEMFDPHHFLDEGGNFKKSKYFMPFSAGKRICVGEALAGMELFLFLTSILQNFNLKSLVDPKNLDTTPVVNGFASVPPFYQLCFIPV
How it was run: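 Luminescence, after 20 min with luciferin detection reagent, reflected CYP2C9 turnover during a 1 h NADPH-driven reaction at 37C. Enzyme-substrate mix contained 0.4% bovine serum albumin and was preincubated with compound 10 min at room temperature.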

[9] = target: Cytochrome P450 3A4 (Homo sapiens) (UniProt P08684); experiment: Cytochrome P450 family 3 subfamily A member 4 (CYP3A4) small molecule antagonists: luciferase qHTS assay (AID 1645841; active means well fitted curve in the direction sought with a large enough effect in the repeat runs; an effect the other way counts as inactive or inconclusive; further: nearly all actives have a fitted effect of over 45% in size); settings: P450-Glo CYP3A4 enzyme assay, luciferin luminescence; series mostly up to 57.4 µM
Chain of Cytochrome P450 3A4 (Homo sapiens) (P08684 whole entry, looked up): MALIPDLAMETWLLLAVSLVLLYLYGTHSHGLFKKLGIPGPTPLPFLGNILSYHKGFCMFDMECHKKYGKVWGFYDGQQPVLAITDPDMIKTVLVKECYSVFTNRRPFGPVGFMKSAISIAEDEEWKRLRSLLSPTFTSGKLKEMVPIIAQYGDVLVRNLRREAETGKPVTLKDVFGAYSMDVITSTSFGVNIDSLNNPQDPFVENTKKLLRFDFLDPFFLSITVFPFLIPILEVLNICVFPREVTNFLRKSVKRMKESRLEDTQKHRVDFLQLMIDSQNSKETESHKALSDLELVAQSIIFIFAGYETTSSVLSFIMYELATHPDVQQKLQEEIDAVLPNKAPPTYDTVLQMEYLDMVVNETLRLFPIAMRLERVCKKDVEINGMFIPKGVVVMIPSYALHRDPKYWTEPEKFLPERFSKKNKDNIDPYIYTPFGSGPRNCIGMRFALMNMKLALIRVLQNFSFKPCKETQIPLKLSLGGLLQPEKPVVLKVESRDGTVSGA
How it was run: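 P450-Glo CYP3A4 enzyme with proluciferin substrate was preincubated with DMSO-dissolved compounds for 10 min at room temperature. NADPH regeneration solution started a 1 h reaction. Detection reagent stopped it, and luminescence was read after 20 min.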

[10] = target: Rap guanine nucleotide exchange factor 3 (Homo sapiens) (UniProt O95398); experiment: Confirmatory qHTS for agonist of cAMP-regulated guanine nucleotide exchange factor 3 (EPAC1) (AID 1645881); settings: EPAC1 Rap1B BODIPY-GDP exchange fluorescence; series mostly up to 154 µM;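 further: EPAC1 catalysed release of BODIPY-GDP from Rap1B seen as fluorescence loss; nearly all actives have a fitted effect of over 75% in size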
Chain of Rap guanine nucleotide exchange factor 3 (Homo sapiens) (O95398 whole entry, looked up): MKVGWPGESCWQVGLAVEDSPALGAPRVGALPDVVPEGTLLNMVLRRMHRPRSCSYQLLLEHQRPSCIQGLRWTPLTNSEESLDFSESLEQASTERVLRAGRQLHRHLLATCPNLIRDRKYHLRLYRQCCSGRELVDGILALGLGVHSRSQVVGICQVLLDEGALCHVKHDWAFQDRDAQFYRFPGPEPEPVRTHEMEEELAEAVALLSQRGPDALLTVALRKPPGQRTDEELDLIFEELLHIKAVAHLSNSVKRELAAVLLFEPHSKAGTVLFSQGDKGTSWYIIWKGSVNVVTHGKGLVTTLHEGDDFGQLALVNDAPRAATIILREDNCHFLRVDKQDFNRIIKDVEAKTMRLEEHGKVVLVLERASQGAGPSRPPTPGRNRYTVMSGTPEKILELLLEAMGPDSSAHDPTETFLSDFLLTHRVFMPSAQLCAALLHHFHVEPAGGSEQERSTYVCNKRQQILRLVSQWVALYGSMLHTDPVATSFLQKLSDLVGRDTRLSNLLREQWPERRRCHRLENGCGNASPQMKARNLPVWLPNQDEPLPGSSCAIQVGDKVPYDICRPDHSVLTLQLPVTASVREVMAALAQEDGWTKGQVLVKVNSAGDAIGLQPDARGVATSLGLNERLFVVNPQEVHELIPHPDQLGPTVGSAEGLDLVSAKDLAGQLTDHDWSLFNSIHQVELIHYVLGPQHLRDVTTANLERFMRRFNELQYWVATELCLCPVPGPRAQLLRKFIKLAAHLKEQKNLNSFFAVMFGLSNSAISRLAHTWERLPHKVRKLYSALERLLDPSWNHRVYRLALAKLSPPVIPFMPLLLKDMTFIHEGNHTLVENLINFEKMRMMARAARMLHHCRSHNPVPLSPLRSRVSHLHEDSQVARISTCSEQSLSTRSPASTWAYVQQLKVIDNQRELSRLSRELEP

[11] = target: Rap guanine nucleotide exchange factor 4 (Homo sapiens) (UniProt Q8WZA2); experiment: Confirmatory qHTS for agonist of cAMP-regulated guanine nucleotide exchange factor 4 (EPAC2) (AID 1645884); settings: EPAC2 GEF activity, Rap1B-BODIPY-GDP fluorescence; series mostly up to 154 µM;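 further: nucleotide exchange releases bodipy-GDP from Rap1 and this lowers its fluorescence; nearly all actives have a fitted effect of over 65% in size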
Chain of Rap guanine nucleotide exchange factor 4 (Homo sapiens) (Q8WZA2 whole entry, looked up): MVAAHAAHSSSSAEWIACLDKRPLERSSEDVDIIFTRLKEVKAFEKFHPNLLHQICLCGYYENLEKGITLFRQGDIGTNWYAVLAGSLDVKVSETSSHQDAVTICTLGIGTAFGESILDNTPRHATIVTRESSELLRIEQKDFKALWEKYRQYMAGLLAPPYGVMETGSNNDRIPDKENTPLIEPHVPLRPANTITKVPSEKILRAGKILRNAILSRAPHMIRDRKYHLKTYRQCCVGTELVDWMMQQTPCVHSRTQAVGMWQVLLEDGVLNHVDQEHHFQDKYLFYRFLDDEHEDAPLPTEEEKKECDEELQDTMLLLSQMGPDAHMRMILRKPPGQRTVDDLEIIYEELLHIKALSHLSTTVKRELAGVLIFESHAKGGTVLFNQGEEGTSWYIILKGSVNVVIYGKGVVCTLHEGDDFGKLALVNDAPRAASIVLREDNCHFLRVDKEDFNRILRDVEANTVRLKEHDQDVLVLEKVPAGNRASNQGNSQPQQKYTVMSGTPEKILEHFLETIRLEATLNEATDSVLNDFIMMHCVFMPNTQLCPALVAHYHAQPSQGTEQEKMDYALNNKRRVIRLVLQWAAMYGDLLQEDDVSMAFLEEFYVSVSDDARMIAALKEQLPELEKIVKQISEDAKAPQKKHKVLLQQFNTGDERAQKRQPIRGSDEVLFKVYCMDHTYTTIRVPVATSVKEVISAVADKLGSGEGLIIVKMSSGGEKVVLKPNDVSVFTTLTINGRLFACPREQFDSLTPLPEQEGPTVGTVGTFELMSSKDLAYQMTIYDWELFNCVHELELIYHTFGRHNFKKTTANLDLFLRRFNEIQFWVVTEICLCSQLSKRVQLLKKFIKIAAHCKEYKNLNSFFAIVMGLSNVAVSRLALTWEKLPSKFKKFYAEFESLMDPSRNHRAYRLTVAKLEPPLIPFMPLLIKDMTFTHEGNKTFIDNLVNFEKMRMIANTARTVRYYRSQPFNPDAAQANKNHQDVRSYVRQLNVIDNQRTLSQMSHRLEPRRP

[12] = target: Rap guanine nucleotide exchange factor 3 (Homo sapiens) (UniProt O95398); experiment: Confirmatory qHTS for antagonist of cAMP-regulated guanine nucleotide exchange factor 3 (EPAC1) (AID 1645880); settings: EPAC1 Rap1B-BODIPY-GDP exchange, fluorescence; series mostly up to 115 µM; further: nearly all actives have a fitted effect of over 55% in size
How it was run: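 Nucleotide exchange uses 100 nM EPAC1, 250 nM RAP1B-BODIPY-GDP and 50 uM GDP, with compounds in a concentration-titration series. After 5 min at room temperature, fluorescence (480 nm ex/540 nm em) is read every 5 min for 30 min. Data are normalized to control ATA and DMSO.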

| SMILES | outcome [1] | Potency [2] | Potency [3] | Potency [4] | Potency (Papain (Carica papaya)) | Potency [5] | Potency [6] | Potency [7] | Potency [8] | outcome [9] | Potency [10] | Potency [11] | outcome [12] |
| --- | --- | --- | --- | --- | --- | --- | --- | --- | --- | --- | --- | --- | --- |
| Cc1ccc(S(=O)(=O)NC(=O)NN2CCCCCC2)cc1 | inactive | inactive | inactive | inactive | inactive | inactive | inactive |  |  |  |  |  |  |
| CC(C)[N+](C)(CCOC(=O)C1c2ccccc2Oc2ccccc21)C(C)C | inactive | inactive |  | inactive | inactive | inactive | inactive | 309 nM (active) | inactive |  |  |  |  |
| O=C(O)CP(=O)(O)O | inactive | inactive |  | inactive | inactive | inactive | inactive | inactive | inactive |  |  |  |  |
| CCN1CCC[C@H]1CNC(=O)c1c(O)c(Cl)cc(Cl)c1OC | inactive | inactive | inactive | inactive | inactive | inactive | inactive |  | inactive |  |  |  |  |
| NC(N)=NC(=O)Cc1c(Cl)cccc1Cl | inactive | inactive | inactive | inactive | inactive |  |  |  | inactive |  |  |  |  |
| C[n+]1cc2c3c(ccc2c2ccc4cc5c(cc4c21)OCO5)OCO3 | inactive | 14.1 µM (active) | inactive |  | inactive | 0.58 µM (active) | 0.411 µM (active) | 6740 nM (active) |  |  |  |  |  |
| CC(C)(C)c1ccc(C(=O)CCCN2CCC(OC(c3ccccc3)c3ccccc3)CC2)cc1 | inactive | inactive | inactive |  | inactive | 11.9 µM (active) | 9.44 µM (active) |  |  |  |  |  |  |
| Nc1ncn([C@@H]2O[C@H](CO)[C@@H](O)[C@H]2O)c(=O)n1 | inactive | inactive | inactive |  | inactive | 10.5 µM (active) | 9.34 µM (active) | inactive |  | inactive |  |  |  |
| CN(C)CCN(Cc1cccs1)c1ccccn1 | inactive | inactive | inactive | inactive | inactive | inactive | inactive |  |  |  |  |  |  |
| COCCCC/C(=N\OCCN)c1ccc(C(F)(F)F)cc1 | inactive | inactive |  |  | inactive |  |  | 977 nM (active) | 11 µM (active) |  |  |  |  |
| CCNC(=O)N1CCN(CCCC(c2ccc(F)cc2)c2ccc(F)cc2)CC1 | inactive | inactive |  |  | inactive |  |  |  | inactive |  |  |  |  |
| O=C1NCN(c2ccccc2)C12CCN(CCCC(c1ccc(F)cc1)c1ccc(F)cc1)CC2 |  |  | inactive |  | inactive | 4.22 µM (active) | 2.66 µM (active) | 436 nM (active) |  | inactive | inactive | inactive |  |
| CN(C)CCCN1c2ccccc2Sc2ccc(C(F)(F)F)cc21 |  |  | inactive |  | inactive | 21.1 µM (active) | 18.8 µM (active) | 97.7 nM (active) | inactive |  |  |  |  |
| Fc1ccc(C(c2ccc(F)cc2)N2CCN(C/C=C/c3ccccc3)CC2)cc1 | inactive | inactive |  | 12.6 µM (active) | inactive |  |  |  | 7.76 µM (active) |  |  |  |  |
| CCCCOCCOCCOCc1cc2c(cc1CCC)OCO2 |  | inactive | inactive | inactive |  | inactive | inactive | 1.56 µM (active) and 1.74 µM (active) | 340 nM (active) and 123 nM (active) |  | inactive | inactive | inactive |
| CCCOc1ccccc1-c1nc2n[nH]nc2c(=O)[nH]1 |  | inactive | inactive | inactive | inactive |  |  | inactive |  |  |  |  |  |
| CCN1CCc2nc(N)oc2CC1 |  | inactive | inactive | inactive |  | inactive | inactive | inactive |  |  |  |  |  |
| CCCCCN(CCCCC)C(=O)C(CCC(=O)O)NC(=O)c1ccc(Cl)c(Cl)c1 (centres undefined) |  | inactive | inactive |  |  | inactive | inactive |  | 1.38 µM (active) |  |  |  |  |
| Cc1cc(C)c(/C=C2\C(=O)Nc3ccccc32)[nH]1 |  | inactive |  | inactive | inactive | inactive | inactive | inactive | 9.77 µM (active) |  |  |  |  |
| NC(=O)c1ncn([C@@H]2O[C@H](CO)[C@@H](O)[C@H]2O)c1O | inactive |  | inactive | inactive | inactive | inactive | inactive | inactive |  |  |  |  |  |
| CCn1nc(C(=O)O)c(=O)c2cc3c(cc21)OCO3 | inactive | inactive |  | inactive | inactive | inactive | inactive |  |  |  |  |  |  |
| COC(=O)C1=C(C)NC(C)=C(C(=O)OCCN(C)Cc2ccccc2)C1c1cccc([N+](=O)[O-])c1 (centres undefined) |  | inactive |  |  | inactive |  | 23.7 µM (active) |  |  |  | inactive | inactive |  |
